Source: PubChem
Pf Dd2 inh = Plasmodium falciparum Dd2 growth inhibition | P. falciparum Dd2 growth, SYBR Green, 72 h | Potency, µM (top dose mostly 28.9 µM), actives largely listed as inhibitors | actives 4.3% (n = 120,000) | AID 1347417; active = well fitted inhibition curve with a large enough effect; also: nearly all actives have a fitted effect of over 65% in size
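Infected erythrocytes (Dd2, 0.3% parasitemia, 2.5% hematocrit final) are added to compound in RPMI-1640/Albumax II medium, grown 72 h at 37C in low oxygen, then lysed with saponin/Triton-X containing SYBR Green and read by fluorescence.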
Hits are given with their value; 0 = inactive; [ ] = another dose, or the depositor's remark. The full list was thinned out, with hits kept by preference.

SMILES	Pf Dd2 inh
COCc1cc(C[C@@H]2C[C@H](NC(=O)c3ccco3)C2(C)C)no1	10µM
COc1ccc(OC)c(-c2nc(CN3CCN(C)C(=O)C3C)c(C)o2)c1 (stereo not drawn)	0
CCn1nccc1C(=O)N1CCC(Cc2ccc(C(=O)NCCOC)cc2)CC1	0
COc1ccc(NC(=O)c2cc3n(n2)CC(c2ccc4c(c2)OCO4)OC3)cc1Cl (stereo not drawn)	0
Nc1n[nH]c(CNC(=O)c2cn(CCC3CCCCN3)nn2)n1 (stereo not drawn)	0
Cc1ccc(C(=O)NC(C(=O)N2CCCC2)C2CCN(C(=O)c3ccccc3F)CC2)cc1 (stereo not drawn)	0
O=C1NCCCCCN(C(=O)CCCc2ccccc2)[C@H]2CCCC[C@@H]12	0
O=C(NCC1CCCO1)N1CCCCCCn2c(nnc2-c2ccc(F)cc2)CC1 (stereo not drawn)	0
CC(C)(C)CC(=O)N1CC[C@@H](CC(=O)O)[C@@H](CCN2CCC[C@H]2C(N)=O)C1	0
CN1CCN(C[C@H]2CN3CC[C@H]2C[C@@H]3CNC(=O)Nc2ccccc2)CC1	0
COC(=O)c1c(NC(=O)c2ccc(S(=O)(=O)N3CCCC(C)C3)cc2)sc2c1CCN(C(C)C)C2 (stereo not drawn)	8.9µM
Cc1ccc(F)cc1S(=O)(=O)N1CCC(n2cnnc2C2CC2)CC1	0
Oc1cccc(Nc2ncnc3sc4c(c23)CCCC4)c1	0
COc1cccc(C(=O)NC2CCN(c3cc(C(F)(F)F)nc(C)n3)CC2)c1	0
C1CC(COCCc2noc(C3CNC3)n2)CCO1	11.2µM
Cc1cc(C(=O)N2C[C@@H](CO)[C@H](c3ccccn3)C2)c(C)o1	0
CC(=O)N1CC[C@@H]2NC(=O)[C@H]3C[C@H](NC(=O)c4cccs4)CN3C(=O)[C@H]21	0
COc1ccc(OC)c(NC(=O)N2CCN(Cc3nc4ccc(C)cc4o3)CC2)c1	0
CS(=O)(=O)N1CCC2(CC1)CC(CC(=O)NCCCn1cccn1)CCO2 (stereo not drawn)	0
O=C([C@@H]1C[C@@H](O)[C@H](O)[C@@H]2NC(=S)N(c3ccc(F)cc3)[C@@H]21)N1CCCCC1	0
CCC(C)c1ccc(OCC(=O)Nc2cccc(-c3nc4ncccc4o3)c2)cc1 (stereo not drawn)	2.51µM
Cc1ccc(CCNc2ncnc3onc(-c4ccc(F)cc4)c23)cc1	0
COc1ccc2c(c1)CCN=C2C[C@H]1CN(C(=O)c2ccc(C#N)cc2)CC[C@H]1CC(=O)O	0
CN(Cc1ccc(F)cc1)C1CCOc2ccccc21 (stereo not drawn)	0
Cc1nn(C(C)C(=O)NCc2ccc(OC(C)C)cc2)c(=O)c2c1sc1ccccc12 (stereo not drawn)	0
SMILES	Pf Dd2 inh
Cc1ccccc1-n1c(=O)c2c3c(sc2n2cnnc12)CCCC3	0
COc1ccc(C(CNC(=O)c2oc3cc(C)c(Cl)cc3c2C)N2CCCCC2)cc1 (stereo not drawn)	0
c1ccc([C@@H]2CN(Cc3ccncc3)C[C@H]2COc2cccnc2)nc1	0
COc1ccc(S(=O)(=O)c2cn(C)c3cc(N4CCCCCC4)c(F)cc3c2=O)cc1	8.91µM
CC(=O)N1CCN(C(=O)C2(C)CCc3cnc(Nc4ccccc4)nc32)CC1 (stereo not drawn)	0
Cc1ccc(N2CCN(c3ncnc4onc(-c5ccc(F)cc5)c34)CC2)c(C)c1	0
Fc1ccc(-c2noc3ncnc(NCCCN4CCN(c5ccccc5)CC4)c23)cc1	0
Cc1ccc(-n2nc(C(=O)NCCc3cccc(C)c3)c3c4ccccc4n(C)c3c2=O)cc1	0
CCOC(=O)C1(Cc2ccc(F)cc2F)CCCN(C(=O)c2c(C)nc3ncccn23)C1 (stereo not drawn)	0
Cc1cnc(CC2CCN(S(=O)(=O)Cc3ccccc3)C2)n1C(C)C (stereo not drawn)	4.47µM
CCOc1ccccc1NC(=O)N1CC[C@H]2C(=O)NCCCCCCN(Cc3ccncc3)[C@@H]2C1	0
CCCN1CCN(CCCNC(=O)Cn2c(-c3cccs3)cc3cc(Cl)ccc32)CC1	8.91µM
COCCCn1c(C)cc(C(=O)NC2CCc3nnc(C4CC4)n3CC2)c1C (stereo not drawn)	0
Cc1ccc(C)c(CN2C[C@@H]3C(=O)N(C)C(=O)[C@@H]3C2)c1	0
CCN(C(=O)Cn1cnc2onc(-c3ccc(F)cc3)c2c1=O)c1ccc(OC)cc1	11.2µM
CN(CCc1ccccn1)C(=O)c1ccc2c(c1)[nH]c(=O)n2C1CCC(O)CC1 (stereo not drawn)	0
COc1cc(/C=C(\C#N)c2nc3ccccc3[nH]2)ccc1OCc1ccc(F)cc1	1µM
COCC1CN(C(=O)NCc2ccc(OC)cc2)CC12CCNCC2 (stereo not drawn)	0
CCOC(=O)C1(Cc2cccc(OC)c2)CCCNC1 (stereo not drawn)	11µM
COC(=O)c1ccccc1NC(=O)Cn1c(=O)nc(-c2ccccc2)c2cc(Cl)ccc21	0
CC1=C(C(=O)Nc2ccc(C)cc2C)C(c2ccc(Br)cc2)n2ncc(C(=O)Nc3cccc(C)c3)c2N1 (stereo not drawn)	1.12µM
CCOc1cc2[nH]c(=O)n(CCC(=O)N3CCN(c4cccc(Cl)c4)CC3)c(=O)c2cc1OCC	0[0.594 µM]
Cc1cn2nc(C(=O)NCc3cccc(C(F)(F)F)c3)cc2c(=O)[nH]1	0
Cc1cccc(NC(=O)CSC2=Nc3ccccc3C3=NC(CC(=O)NCc4cccs4)C(=O)N23)c1 (stereo not drawn)	3.2µM
CCN(CC)c1cc(C)c2cc(NC(=O)/C=C/c3ccccc3Cl)ccc2n1	10µM
SMILES	Pf Dd2 inh
CCOc1ccccc1CNC(=O)c1ccc2c(c1)N(S(C)(=O)=O)CC2	0
O=c1n(-c2ccc(F)cc2F)nc2n1CCN(Cc1ccc(C(F)(F)F)cc1)C2	0
Cc1ccc(S(=O)(=O)N(CC(O)Cn2c3ccccc3c3ccccc32)c2cccc(C(=O)N(C)C)c2)cc1 (stereo not drawn)	8.9µM
CN1Cc2ccccc2-n2ccnc2C12CCN(C(=O)c1ccccn1)CC2	0[5.79 µM]
CNC(=O)[C@H]1C[C@H](Oc2ccccc2)CN1S(=O)(=O)c1ccccc1	0
O=C(NC1CCCCC1)[C@@H]1Cc2nc[nH]c2CN1Cc1ccc(Cl)cc1	13µM
Cc1cc(Nc2cccc(C(F)(F)F)c2)nc2ccc(NC(=O)Cc3ccc(Cl)cc3)cc12	11µM
O=C(Cc1cccnc1)N1C[C@@H](COCC2CC2)[C@H](c2ccccn2)C1	0
COc1ccc(CNCCN2CCCC2)cc1	0
COc1ccc(-c2ccccc2NC(=O)C2CCCN(Cc3c(O)cccc3OC)C2)cc1 (stereo not drawn)	1.8µM
CC(=O)N1CCC2(CC1)CN(C(=O)c1c(C)noc1C)Cc1ccccc1O2	0
CCOc1cccc(-c2nnc(CCC(=O)N3CCC(Cc4ccccc4)CC3)c(=O)[nH]2)c1	0
Cc1c(C)n(Cc2ccc(F)cc2)c2ccc(C(=O)N3CCN(c4ccc(F)cc4)CC3)cc12	0
Cc1ccc(C)c(NS(=O)(=O)c2ccc3c(c2)n(C)c(=O)n3C)c1	0
COCCn1nc2n(c1=O)CCN(C(=O)c1ocnc1C)CC2	0
Cc1ccc2nc(-c3ccncc3)c(Nc3ccccc3C)n2c1	0
CN1CCC(CNc2nccc(C3(c4ccccc4Cl)CCNCC3)n2)C1 (stereo not drawn)	0
COc1cccc(C(=O)N2CCC3(CC2)NC(=O)N(c2ccc(F)cc2)N3)c1OC	0
COc1cccc(-c2cc3c(=O)n(CCNC(=O)COc4ccccc4)ccn3n2)c1	0
COC(=O)c1ccccc1NC(=O)N(Cc1ccc(C)cc1)Cc1cccn1-c1nnc(N2CCCC2=O)s1	0
O=C1[C@@H]2C[C@@H](CN2Cc2ccc(C(F)(F)F)cc2)Oc2ccccc2N1Cc1cccnc1	0
Cc1cc(Br)ccc1NC(=O)C[C@H]1NC(=O)c2ccccc2NC1=O	0
CNCC(=O)N1CC(COC)C2(CCNCC2)C1 (stereo not drawn)	0
O=C(C[C@@H]1CCNC[C@@H]1Cc1cc(COc2ccccc2)on1)NC1CCCCC1	0
O=C(c1cccc(-n2cccn2)c1)N1CCOCC(O)(CN2CCCC2)C1 (stereo not drawn)	0
